# In the supplement of paper PMC8728848:
# The full list was thinned out, with the strongest signals kept by preference.
# B1: SUN4 (Saccharomyces cerevisiae), P53616 (protein)
# chain: MGSSHHHHHHSSGLVPRGSHNGSIYGDLADFSGPYEKFEDGTIPCGQFPSGQGVIPISWLDEGGWSGVENTDTSTGGSCKEGSYCSYACQPGMSKTQWPSDQPSDGRSIGGLLCKDGYLYRSNTDTDYLCEWGVDAAYVVSELSNDVAICRTDYPGTENMVIPTYVQAGDSLPLTVVDQDTYYTWQGLKTSAQYYVNNAGISVEDACVWGSSSSGVGNWAPLNFGAGSSDGVAYLSLIPNPNNGNALNFNVKIVAADDSSTVNGECIYENGSFSGGSDGCTVSVTAGKAKFVLYN
# How the values were obtained:
# Experiment in all cases: glycan array binding signal (z-score within array); higher = stronger binding
# Conditions in all cases: glycan notation: IUPAC condensed, linker removed
# [1] = target: Fuc(a1-2)Gal(b1-3)GalNAc(b1-3)Gal(a1-4)Gal(b1-4)Glc
# In short: (§1)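 From the Consortium for Functional Glycomics database, 3228 arrays were curated, keeping only those whose protein sequence was available. Binding is given as a within-array Z-score averaged across arrays sharing a protein sequence and across linkers. Negative Z-scores can be read as non-binding.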
# [2] = target: Fuc(a1-2)Gal(b1-3)[Fuc(a1-4)]GlcNAc
# In short: as §1
# [3] = target: Fuc(a1-2)Gal(b1-3)[Fuc(a1-4)]GlcNAc(b1-2)Man(a1-3)[Fuc(a1-2)Gal(b1-3)[Fuc(a1-4)]GlcNAc(b1-2)Man(a1-3)]Man(b1-4)GlcNAc(b1-4)GlcNAc
# In short: as §1
# [4] = target: Fuc(a1-2)Gal(b1-3)[Fuc(a1-4)]GlcNAc(b1-3)[Gal(b1-4)GlcNAc(b1-6)]Gal(b1-4)Glc
# In short: as §1
# [5] = target: Fuc(a1-2)Gal(b1-4)GlcNAc(b1-2)Man
# In short: as §1
# [6] = target: Fuc(a1-2)[Gal(a1-3)]Gal(b1-3)GlcNAc(b1-6)GalNAc
# In short: as §1
# [7] = target: Fuc(a1-2)[Gal(a1-3)]Gal(b1-4)[Fuc(a1-3)]GlcNAc(b1-3)GalNAc
# In short: as §1
# [8] = target: Fuc(a1-2)[GalNAc(a1-3)]Gal(b1-3)GlcNAc(b1-6)GalNAc
# In short: as §1
# [9] = target: Fuc(a1-2)[GalNAc(a1-3)]Gal(b1-4)Glc
# In short: as §1
# [10] = target: Gal(a1-3)Gal(b1-3)GlcNAc(b1-2)Man(a1-3)[Gal(a1-3)Gal(b1-3)GlcNAc(b1-2)Man(a1-6)]Man(b1-4)GlcNAc(b1-4)GlcNAc
# In short: as §1
# [11] = target: Gal(a1-3)Gal(b1-3)[Fuc(a1-4)]GlcNAc(b1-2)Man(a1-3)[Gal(a1-3)Gal(b1-3)[Fuc(a1-4)]GlcNAc(b1-2)Man(a1-6)]Man(b1-4)GlcNAc(b1-4)GlcNAc
# In short: as §1
# [12] = target: Gal(a1-3)Gal(b1-4)[Fuc(a1-3)]GlcNAc(b1-2)Man(a1-3)[Gal(a1-3)Gal(b1-4)[Fuc(a1-3)]GlcNAc(b1-2)Man(a1-6)]Man(b1-4)GlcNAc(b1-4)GlcNAc
# In short: as §1
# [13] = target: Gal(a1-4)Gal(b1-4)GlcNAc(b1-3)Gal(b1-4)Glc
# In short: as §1
# Gal(a1-6)Glc = target: Gal(a1-6)Glc
# In short: as §1
# Gal(b1-3)GalNAc(b1-3)Gal = target: Gal(b1-3)GalNAc(b1-3)Gal
# In short: as §1
# [14] = target: Gal(b1-3)GalNAc(b1-3)Gal(a1-4)Gal(b1-4)Glc
# In short: as §1
# [15] = target: Gal(b1-3)GlcNAc(b1-2)Man(a1-3)[Gal(b1-3)GlcNAc(b1-2)Man(a1-6)]Man(b1-4)GlcNAc(b1-4)[Fuc(a1-6)]GlcNAc
# In short: as §1
# [16] = target: Gal(b1-3)GlcNAc(b1-3)Gal(b1-4)GlcNAc(b1-2)Man(a1-3)[Gal(b1-3)GlcNAc(b1-3)Gal(b1-4)GlcNAc(b1-2)Man(a1-6)]Man(b1-4)GlcNAc(b1-4)GlcNAc
# In short: as §1
# [17] = target: Gal(b1-3)GlcNAc(b1-3)Gal(b1-4)[Fuc(a1-3)]GlcNAc(b1-6)[Gal(b1-3)GlcNAc(b1-3)]Gal(b1-4)Glc
# In short: as §1
# [18] = target: Gal(b1-3)GlcNAc(b1-3)GalNAc
# In short: as §1
# [19] = target: Gal(b1-3)GlcNAc(b1-6)[Gal(b1-3)]GalNAc
# In short: as §1
# [20] = target: Gal(b1-3)[Fuc(a1-4)]GlcNAc(b1-6)GalNAc
# In short: as §1
# Gal(b1-4)Glc6S = target: Gal(b1-4)Glc6S
# In short: as §1
# [21] = target: Gal(b1-4)GlcNAc(b1-2)Man(a1-3)[Gal(b1-4)GlcNAc(b1-2)Man(a1-6)]Man(b1-4)GlcNAc(b1-4)[Fuc(a1-6)]GlcNAc
# In short: as §1
# [22] = target: Gal(b1-4)GlcNAc(b1-2)[Gal(b1-4)GlcNAc(b1-4)]Man(a1-3)[GlcNAc(b1-4)][Gal(b1-4)GlcNAc(b1-2)Man(a1-6)]Man(b1-4)GlcNAc(b1-4)GlcNAc
# In short: as §1
# [23] = target: Gal(b1-4)GlcNAc(b1-3)Gal(b1-4)GlcNAc(b1-2)Man(a1-3)[Gal(b1-4)GlcNAc(b1-3)Gal(b1-4)GlcNAc(b1-2)Man(a1-6)]Man(b1-4)GlcNAc(b1-4)GlcNAc
# In short: as §1
# [24] = target: Gal(b1-4)GlcNAc(b1-3)Gal(b1-4)GlcNAc(b1-2)Man(a1-3)[Gal(b1-4)GlcNAc(b1-3)Gal(b1-4)GlcNAc(b1-2)Man(a1-6)]Man(b1-4)GlcNAc(b1-4)[Fuc(a1-6)]GlcNAc
# In short: as §1
binder,measurement,setting,value
B1,glycan array binding signal (z-score),[1],0.954
same,glycan array binding signal (z-score),[2],-0.752
same,glycan array binding signal (z-score),[3],-0.207
same,glycan array binding signal (z-score),[4],0.297
same,glycan array binding signal (z-score),[5],0.324
same,glycan array binding signal (z-score),[6],-0.368
same,glycan array binding signal (z-score),[7],-0.487
same,glycan array binding signal (z-score),[8],-0.525
same,glycan array binding signal (z-score),[9],-0.935
same,glycan array binding signal (z-score),[10],1.63
same,glycan array binding signal (z-score),[11],1.91
same,glycan array binding signal (z-score),[12],3.09
same,glycan array binding signal (z-score),[13],-0.077
same,glycan array binding signal (z-score),Gal(a1-6)Glc,-1.22
same,glycan array binding signal (z-score),Gal(b1-3)GalNAc(b1-3)Gal,-0.668
same,glycan array binding signal (z-score),[14],0.295
same,glycan array binding signal (z-score),[15],-0.257
same,glycan array binding signal (z-score),[16],0.342
same,glycan array binding signal (z-score),[17],-0.488
same,glycan array binding signal (z-score),[18],-0.163
same,glycan array binding signal (z-score),[19],0.101
same,glycan array binding signal (z-score),[20],0.835
same,glycan array binding signal (z-score),Gal(b1-4)Glc6S,-0.03
same,glycan array binding signal (z-score),[21],0.829
same,glycan array binding signal (z-score),[22],0.208
same,glycan array binding signal (z-score),[23],2.66
same,glycan array binding signal (z-score),[24],2
